Only some compounds are listed: those with a hit (about 1.1% of all), similar ones and a draw of the others.
Mtb betalactam – beta-lactam sensitization of Mtb H37Rv. 330,000 tested, 0.27% active. inhibition, % at 25 µM. M. tuberculosis H37Rv growth with meropenem, percent inhibition. AID 434955;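 note: growth measured after seven days incubation then overnight dye step; 0% = bacteria only wells and 100% = bacteria with antibiotic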
Yp Topo-I inh – inhibitors of Yersinia pestis topoisomerase I; Y. pestis Topo-I cleavage product accumulation, plate reader; 360,000 tested, 0.064% active; activity, % at 10 µM; in the data active = activity above about 50%, passing the limit was not always enough; inconclusive = no clear call, values can overlap the other calls
Mtb BioA inh – inhibitors of Mycobacterium tuberculosis BioA enzyme | inhibition, % at 9.99 µM | purified M. tuberculosis BioA enzyme, plate reader | AID 602481 | 360,000 tested, 0.096% active; in the data active = inhibition above about 40%; inconclusive = no clear call, values can overlap the other calls
RecA intein inh – blocks M. tuberculosis RecA intein splicing; inhibition, % (concentration not given with the values); 290,000 tested, 0.75% active; P9WHJ3; cell-free RecA intein splicing, fluorescence; in the data active = inhibition above about 30%; inconclusive = no clear call, values can overlap the other calls;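 note: 0% = vehicle wells and 100% = reference inhibitor control wells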
Target sequence (P9WHJ3 whole entry, looked up): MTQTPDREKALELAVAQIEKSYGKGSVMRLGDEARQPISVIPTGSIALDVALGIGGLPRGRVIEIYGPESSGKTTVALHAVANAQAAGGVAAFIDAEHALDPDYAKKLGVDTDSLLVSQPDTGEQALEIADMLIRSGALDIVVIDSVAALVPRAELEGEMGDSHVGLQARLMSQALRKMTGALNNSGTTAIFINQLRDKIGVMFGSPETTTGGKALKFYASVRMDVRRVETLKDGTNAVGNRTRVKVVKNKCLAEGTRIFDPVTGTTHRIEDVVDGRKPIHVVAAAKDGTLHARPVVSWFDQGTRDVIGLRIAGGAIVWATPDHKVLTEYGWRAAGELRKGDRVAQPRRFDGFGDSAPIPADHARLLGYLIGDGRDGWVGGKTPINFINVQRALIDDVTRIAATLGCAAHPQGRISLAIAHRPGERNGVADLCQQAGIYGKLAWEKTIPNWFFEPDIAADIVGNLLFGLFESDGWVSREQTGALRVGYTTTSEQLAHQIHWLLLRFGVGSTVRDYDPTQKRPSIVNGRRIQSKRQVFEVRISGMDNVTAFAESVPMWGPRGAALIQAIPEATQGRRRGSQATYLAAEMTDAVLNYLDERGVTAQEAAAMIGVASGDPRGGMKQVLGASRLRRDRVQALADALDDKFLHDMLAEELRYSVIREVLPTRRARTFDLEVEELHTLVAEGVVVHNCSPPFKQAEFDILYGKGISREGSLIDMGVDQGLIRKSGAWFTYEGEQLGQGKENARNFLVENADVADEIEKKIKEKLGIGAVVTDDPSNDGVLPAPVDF
CCHF vOTU inh – blocks the CCHF virus ovarian tumor domain protease; CCHFV vOTU protease, Pep-AMC fluorescence; inhibition, % at 11.5 µM; 370,000 tested, 0.55% active; in the data active = inhibition above about 30%; note: 0% = vehicle wells with enzyme and 100% = no enzyme wells
BJeLR viability – kills HRASV12-expressing BJeLR cells; BJeLR (HRASV12) viability, CellTiter-Glo ATP luminescence, 48 h; inhibition, % (no concentration beside the values); 300,000 tested, 0.17% active; in the data active = inhibition above about 50%; inconclusive = no clear call, values can overlap the other calls
GFP chromo cs – counter-screen: blocks GFP chromophore formation; shares compounds with RecA intein inh; cell-free GFP chromophore formation, fluorescence; EC50, µM; 2,100 tested, 83% active; AID 434968
Active calls of the source: *; u = inconclusive; x = not tested or not shown. Unless noted, the rule behind the calls is not given here.

SMILES | Mtb betalactam | Yp Topo-I inh | Mtb BioA inh | RecA intein inh | CCHF vOTU inh | BJeLR viability | GFP chromo cs
Clc1ccc(-n2nnnc2Sc2ncnc3sccc23)cc1 | 100 | -5 | -2 | 39* | 0 | 31 | 10*
C[C@H](CO)N1C[C@H](C)[C@@H](CN(C)C(=O)Nc2ccc3c(c2)OCO3)Oc2ccc(NS(C)(=O)=O)cc2CC1=O | x | x | -1 | x | x | x | x
COc1ccccc1C(NC(C)=O)c1c(O)ccc2ccc(O)cc12 (stereo unspecified) | 31 | 2 | -2 | 79* | -4 | -5 | 5.1*
C/C(CC(=O)Nc1ccccn1)=N\NC(=O)c1ccncc1 | 99 | x | x | 85* | x | -1 | 6.8*
O=C(Nc1ccc(Cl)cc1)/C(=C/c1cccc(O)c1)c1nc2ccccc2s1 | 9 | 2 | x | 46* | 6 | 38 | 21*
CCOC(=O)c1cnc(-n2[nH]c(C)c(Cc3ccccc3)c2=O)[nH]c1=O | 3 | 0 | x | 33* | 2 | 9 | 34*
Cc1ccc(S(=O)(=O)Nc2ccc3c(c2)C(=O)N([C@@H](C)CO)C[C@@H](C)[C@@H](CN(C)C(=O)NC2CCCCC2)OCCCC[C@@H](C)O3)cc1 | x | x | -1 | x | x | x | x
Cc1[nH][nH]c(=O)c1C(c1ccc(Cl)cc1)c1c(C)[nH][nH]c1=O | -2 | 5 | 1 | 98* | 8 | -21 | 1.3*
C/C(CC(=O)Nc1ccc(F)cc1)=N\NC(=O)COc1ccccc1 | 0 | 1 | x | 66* | 2 | -9 | 22*
O=C(NCC[C@@H]1CC[C@@H](NC(=O)C2CCOCC2)[C@@H](CO)O1)c1ccc(F)cc1 | x | x | -3 | x | x | x | x
C=CCNC(=S)Nc1sc2c(c1C(=O)OCC)CCN(C(=O)OCC)C2 | -3 | 5 | -2 | -3 | 1 | 0 | x
CCc1ccc([C@@H]2CC=C(C(=O)O)[C@H](c3ccc(Cl)cc3)N2S(=O)(=O)c2ccc(C)cc2)cc1 | 5 | 9 | 4 | x | 22 | x | x
CC(C)c1[nH]nc2c1C(c1ccco1)C(C#N)=C(N)O2 (stereo unspecified) | 3 | -1 | -2 | 64* | 3 | -5 | 29*
Cc1ccc(S(=O)(=O)N[C@@H](Cc2ccccc2)C(=O)CCl)cc1 | 0 | 5 | 1 | 93* | -2 | x | 1.9*
COc1ccc(CNCCS(=O)(=O)NCc2ccc(OC)cc2)cc1 | x | 9 | 0 | x | 29 | x | x
Cc1[nH]n(-c2ccccc2)c(=O)c1Sc1ccc(Cl)cc1 | -3 | -13 | -2 | 57* | 3 | -8 | 20*
COc1ccc(-c2oc(NC(=O)CCl)c(C#N)c2-c2ccc(OC)cc2)cc1 | 98 | 2 | 3 | 90* | 17 | 1 | 1.4*
CO[C@H]1CN(C)C(=O)c2ccc(NC(=O)Nc3cccc(Cl)c3)cc2OC[C@@H](C)NC[C@H]1C | x | x | 2 | x | x | x | x
CO[C@H]1CN(C)C(=O)c2ccc(NC(=O)C3CC3)cc2OC[C@H](C)N(C(=O)c2ccccc2F)C[C@@H]1C | x | x | -1 | x | x | x | x
Cc1ccc2c(c1)c1c3n2CCN(C(=O)CCl)C3CCC1 (stereo unspecified) | 100 | 5 | 0 | 73* | -15 | 1 | 7.3*
CNC(=O)C[C@@H]1CC[C@H]2[C@@H](COC[C@H](O)CN2C(=O)c2ccc3c(c2)OCO3)O1 | x | x | 0 | x | x | x | x
CCCNC(=O)[C@H]1[C@H](CO)[C@H]2Cn3c(ccc(-c4ccccc4)c3=O)[C@@H]1N2C(=O)C1CC1 | x | x | -1 | x | x | x | x
CCNC(=S)NNC(=O)c1cc(-c2ccccc2C)nc2ccccc12 | -5 | -3 | 3 | -2 | x | 14 | x
OC(c1ccccc1)(c1ccccc1)C1CCN(CCCOc2cccc(C(F)(F)F)c2)CC1 | x | x | x | x | 22 | x | x
COc1ccc(C(=O)/C=C/Sc2nc3ccccc3o2)cc1 | 98 | -2 | -1 | 46* | -12 | 27 | >38
SMILES | Mtb betalactam | Yp Topo-I inh | Mtb BioA inh | RecA intein inh | CCHF vOTU inh | BJeLR viability | GFP chromo cs
CCOC(=O)C1CCC2(CC1)C(C#N)=C(N)Oc1n[nH]c(C)c12 (stereo unspecified) | -6 | 0 | -2 | 79* | 3 | -10 | >38
CCOC(=O)CNc1nnc(SCC(=O)OCC)[nH]c1=O | -10 | -5 | -4 | 41* | 8 | 2 | 6.3*
CCOc1cccc(N)c1 | 28 | 0 | -1 | x | x | x | x
COc1cc(OC)cc(C(=O)N/N=C(\C)CC(=O)Nc2ccccn2)c1 | -2 | 0 | -1 | 56* | -3 | 1 | 24*
O=C(NC(=S)NNC(=O)c1ccccc1O)c1ccco1 | -2 | 1 | -1 | 36* | -13 | 3 | >38
Cc1ccc(-n2[nH]c(C)c(/C=N/NC(=O)c3ccc(O)cc3O)c2=O)cc1 | 5 | 3 | 1 | 11 | x | 3 | x
Cc1[nH]n(-c2ccccc2)c(=O)c1/C=N/NC(=O)c1ccc(O)cc1O | 3 | -2 | 2 | 41* | x | -4 | 2.8*
Cn1c(-c2ccccc2)c(C(=O)CCl)c2ccccc21 | x | 2 | x | 42* | -1 | 18 | 14*
O=C(O)c1ccc2c3c(ncnc13)-c1ccccc1C2=O | 66 | x | x | 44* | x | -5 | 4.4*
Cn1c(O)c(C2=NN(C(=O)CCl)C(c3ccccc3)C2)c(=O)n(C)c1=O (stereo unspecified) | 42 | -2 | 1 | 45* | 5 | -3 | 5.8*
O=C(c1cccnc1)N1C[C@@H]2[C@H](c3ccccc31)[C@H](CO)N2C(=O)C1CCOCC1 | x | x | -5 | x | x | x | x
CCN(CC)S(=O)(=O)c1cccc(C(=O)Nc2nncs2)c1 | 7 | -10 | -2 | -3 | -10 | 3 | x
CCCc1[nH]nc2c1C1(CCN(C(=O)OCc3ccccc3)CC1)C(C#N)=C(N)O2 | -3 | 20 | x | 23 | -5 | 4 | x
CCN(CC)c1ccc2cc(-c3nc4ccccc4n3C)c(=O)oc2c1 | u | 0 | x | -388 | -34 | 41 | x
O=C(Cc1ccccc1)N1C[C@@H]2[C@H](c3ccccc31)[C@H](CO)N2C(=O)Cc1ccccc1 | x | x | -2 | x | x | x | x
CO[C@H]1CN(C)C(=O)c2ccc(NC(=O)c3ccno3)cc2OC[C@@H](C)NC[C@H]1C | x | x | -1 | x | x | x | x
CS/C(Nc1cc(Cl)ccc1Cl)=C(/C#N)C(=O)c1ccco1 | 100 | 4 | 4 | 65* | 18 | -10 | 27*
Cc1nc(N2CCN(C(=O)c3ccco3)CC2)c2c3c(sc2n1)CCCC3 | 88 | -2 | 21 | 7 | 12 | 8 | x

Compound activity from PubChem BioAssay.
